A short description of test [1]: NCATS anti-infectives library activity on the primary C. elegans qHTS viability assay (AID 1745855; calls by dose curve). The following applies: C. elegans worm area imaging, day 7; at 41.8 µM (top of the series). An excerpt: (§1) Assay Development and Screening Technology Laboratory (ADST)
(§2) National Center for Advancing Translational Sciences (NCATS), Rockville, MD
(§3) National Institute of Health (NIH), Bethesda, Maryland
Caenorhabditis elegans has helped elucidate the evolutionarily conserved genetics underlying pathways and cellular processes implicated in human disease and may be ideally positioned to reveal novel pharmacological properties of exiting drugs. The organism's short life cycle and microscopic size is applicable to the technical requirements of high-throughput screening. Here a quantitative high-throughput screening (qHTS)-based forward chemical biology platform has been developed using C. elegans. 384-well microtiter plate laser scanning cytometry was used in the rapid detection and quantification of the fluorescent protein-encoded phenotype to score worm viability. In a proof-of-concept study, the pharmacological qHTS profile obtained from a library of 643 anti-infective compounds.
1. […] P. (2006) Quantitative high-throughput screening: A titration-based approach that efficiently identifies biological activities in large chemical libraries, P Natl Acad Sci USA 103, 11473-11478.
2. […] P., and Inglese, J. (2006) Fluorescent protein-based cellular assays analyzed by laser-scanning microplate cytometry in 1536-well plate format, Method Enzymol 414, 566-589.
3. Zuck, P., Lao, Z., Skwish, S., Glickman, J. F., Yang, K., Burbaum, J., and Inglese, J. (1999) Ligand-receptor binding measured by laser-scanning imaging, Proc Natl Acad Sci U S A 96, 11122-11127. […]
SEQUENCE No. (e.g., 1, 2, 3, etc.); […] (e.g., C. elegans, Compounds, Incubation, Read, etc.); VALUE and DESCRIPTION. […]
2. […] Library compounds, levamisole toxicity control and DMSO vehicle control added at 250 nL per well to 21 assay ready 384-well Greiner uClear plates and two DMSO control plates, transferred by Echo acoustic dispenser.
3. […] Add 30 uL per well strained TOP10 E. coli capsules diluted to OD600 = 0.85 in S medium to 23 assay ready 384-well Greiner uClear plates. […]
A general note: In qHTS, concentration-response curves come from the screen itself.

Test [2] deals with Glutathione peroxidase 1 (Homo sapiens) (UniProt P07203). The test is described as follows: Primary qHTS Assay for Inhibitors of Recombinant Selenoprotein Glutathione Peroxidase 1 (GPX1) (AID 1845191). Further: nearly all actives have a fitted effect of over 65% in size. Further: potency means the concentration at half of the fitted maximal effect. The gist of the method: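 NADPH consumption tracked by fluorescence at 340/450 nm between t=0 and t=15 min, room temperature. Final mix: 10 nM GPX1, 100 nM glutathione reductase, 1 mM GSH, 0.5 mM NADPH, 0.5 mM cumene hydroperoxide, 0.01% BSA; 30 min compound–enzyme preincubation.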

Test [3] addresses Phospholipid hydroperoxide glutathione peroxidase GPX4 (Homo sapiens) (UniProt P36969). The test is described as follows: Primary qHTS Assay for Inhibitors of Recombinant Selenoprotein Glutathione Peroxidase 4 (GPX4) (AID 1845192). Further: nearly all actives have a fitted effect of over 65% in size. Further: potency means the concentration at half of the fitted maximal effect. Put shortly:
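NADPH consumption followed by fluorescence at 340/450 nm, t=0 and after 15 min at room temperature. Reaction started with cumene hydroperoxide (0.5 mM final) after 30 min compound–GPX4 preincubation; final 200 nM GPX4, 100 nM GR, 1 mM GSH, 0.5 mM NADPH.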

In test [4] the target is Luciferin 4-monooxygenase (Photinus pyralis) (UniProt P08659). The test is described as follows: Primary firefly luciferase (FLuc) qHTS assay for identification of artifact compounds. (AID 1845220). Further: nearly all actives have a fitted effect of over 60% in size. The gist of the method:
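Compounds sat 15 min at room temperature with 10 uM luciferin and 10 uM ATP (pH 7.6 Tris acetate). Firefly luciferase (10 nM final) was then added, and luminescence was read 5 min later. Data normalized to no-enzyme and DMSO controls were Hill-fitted.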

Test [5] deals with Metallo-beta-lactamase type 2 (Klebsiella pneumoniae) (UniProt C7C422). In words: qHTS to identify inhibitors of the New Delhi Metallo-beta-lactamase (NDM): assay validation screen against the NCATS LOPAC Collection (AID 1794843).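 Further: nitrocefin turnover by NDM-1 measured as 485 nm absorbance at plateau.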
Text: Assay Submitter (PI): James Inglese Ph.D., Patricia Dranchak Ph.D., Mahesh Aitha Ph.D.
as §1, §2, §3
The metallo-beta-lactamases (MBL) are a main antibiotic resistance mechanism evolved by bacteria. There is an urgent clinical need for MBL inhibitors to mitigate this growing threat. To support a machine-based learning study, qHTS has been used to experimentally test inhibitors identified by prediction tools.
PROTOCOL TABLE (as described by Inglese et al., 2007)
SEQUENCE No. (e.g., 1, 2, 3, etc.); […] (e.g., enzyme, Incubation, Reagent, etc.); VALUE; DESCRIPTION
1; NDM-1; 4 uL of 3 nM enzyme in 50 mM HEPES (pH 7.0), 1 uM Zn2SO4, 0.01% Tween20; Use BioRaptr to dispense into Aurora black, clear bottom low base 1536-well plates
2; Compounds; 23 nL; Use Pin Tool (Wako) to transfer DMSO control and library compounds in DMSO
4; Reagent; 2 uL of 50 uM nitrocefin
6; Detector; Absorbance at 485 nm (bandwidth = 5 nm, 25 flashes/well) on Tecan Infinity […]
6; Default reader settings were applied for absorbance read at 485 nm, bandwidth = 5 nm, 25 flashes/well. […]
Yasgar A, Shinn P, Jadhav A, Auld D, Michael S, Zheng W, Austin CP, Inglese J, Simeonov A. 2008. Compound Management for Quantitative High-Throughput Screening. […]

A short description of test [6]: Viability counterscreen for antagonist of constitutive androstane receptor (CAR) against the NCATS DSHEA and TCM libraries (AID 1794837).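 Further: compound exposure lasted 24 h before viability reading.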 The gist of the method:
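HepG2-CYP2B6-hCAR cells (2,500/well) were allowed to attach for 5 h, then exposed to compounds with 48 uM CITCO for 24 h at 37C. Viability was read by CellTiter-Fluor fluorescence after 1 h.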
(In general: A counterscreen serves to expose hits that act by an unwanted route or on another target.)

The nature of test [7]: Viability counterscreen for agonist of constitutive androstane receptor (CAR) against the NCATS DSHEA and TCM libraries (AID 1794838). The gist of the method:
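HepG2-CYP2B6-hCAR cells (2,500/well) attached 5 h, then got compounds plus 0.75 uM PK11195 final. After 24 h at 37C, viability read by CellTiter-Fluor fluorescence (Ex/Em 405/540 nm).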

Test [8] addresses Nuclear receptor subfamily 1 group I member 3 (Homo sapiens) (UniProt Q14994). In words: Primary qHTS for agonist of constitutive androstane receptor (CAR) against the NCATS DSHEA and TCM libraries (AID 1794839).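 Further: HepG2 cells expressing human CAR with a CYP2B6 reporter plus PK11195 antagonist.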 Put shortly: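 HepG2-CYP2B6-hCAR cells (2,500/well) were attached for 5 h, then treated for 24 h at 37 °C with compounds plus 0.75 µM PK11195. Luciferase luminescence (ONE-Glo) was read, with CellTiter-Fluor viability (Ex/Em 405/540 nm).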

A short description of test [9]: HepG2 viability counterscreen (readout 2: ATP content) against the NCATS DSHEA and TCM libraries (AID 1794840).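 Further: HepG2 cells exposed to substances for about 24 h.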 The gist of the method: (§4)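 HepG2 cells (1,000 cells/well) attached ~4 h, then treated ~24 h at 37C with substances. Protease activity read by GF-AFC (25 uM final, 30 min, Ex/Em 380/510 nm); ATP content then by CellTiter-Glo luminescence.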
A short description of test [10]: HepG2 viability counterscreen (readout 1: protease activity) against the NCATS DSHEA and TCM libraries (AID 1794841).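 Further: cells exposed to compounds for about 24 h before the protease read.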 The gist of the method:
as §4

Inconclusive results are not listed. Activity calls are given as the source filed them. Unless noted, the call rests on the fitted dose curve; in most records, active means well fitted curve in the direction sought with a large enough effect; inconclusive means small, poorly fitted or top-dose-only effect, or another doubt; inactive means no such curve, though single readings can be large; an effect the other way counts as inactive or inconclusive.

Sequence of Glutathione peroxidase 1 (Homo sapiens) (P07203 whole entry, looked up): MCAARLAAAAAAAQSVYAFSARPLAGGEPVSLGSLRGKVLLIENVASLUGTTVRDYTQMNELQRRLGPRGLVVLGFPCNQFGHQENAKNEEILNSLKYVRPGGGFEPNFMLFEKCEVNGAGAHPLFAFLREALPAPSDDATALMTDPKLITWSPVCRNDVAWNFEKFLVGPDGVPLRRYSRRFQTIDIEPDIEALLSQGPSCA
Sequence of Phospholipid hydroperoxide glutathione peroxidase GPX4 (Homo sapiens) (P36969 whole entry, looked up): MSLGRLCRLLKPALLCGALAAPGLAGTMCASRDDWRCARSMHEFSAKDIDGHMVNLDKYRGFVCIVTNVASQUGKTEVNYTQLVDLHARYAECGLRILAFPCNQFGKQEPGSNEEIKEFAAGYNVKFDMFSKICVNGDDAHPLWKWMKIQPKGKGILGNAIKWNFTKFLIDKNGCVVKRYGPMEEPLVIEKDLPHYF
Sequence of Nuclear receptor subfamily 1 group I member 3 (Homo sapiens) (Q14994 whole entry, looked up): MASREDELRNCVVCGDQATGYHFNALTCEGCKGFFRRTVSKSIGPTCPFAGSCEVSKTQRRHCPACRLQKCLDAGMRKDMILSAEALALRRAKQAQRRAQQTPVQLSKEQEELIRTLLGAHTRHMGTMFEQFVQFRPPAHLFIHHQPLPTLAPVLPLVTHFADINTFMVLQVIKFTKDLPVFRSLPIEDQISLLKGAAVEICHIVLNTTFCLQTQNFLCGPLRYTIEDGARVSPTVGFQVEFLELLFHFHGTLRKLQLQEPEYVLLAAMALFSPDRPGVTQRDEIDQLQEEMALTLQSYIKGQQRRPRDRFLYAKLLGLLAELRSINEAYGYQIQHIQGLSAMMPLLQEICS
Sequence of Metallo-beta-lactamase type 2 (Klebsiella pneumoniae) (C7C422 whole entry, looked up): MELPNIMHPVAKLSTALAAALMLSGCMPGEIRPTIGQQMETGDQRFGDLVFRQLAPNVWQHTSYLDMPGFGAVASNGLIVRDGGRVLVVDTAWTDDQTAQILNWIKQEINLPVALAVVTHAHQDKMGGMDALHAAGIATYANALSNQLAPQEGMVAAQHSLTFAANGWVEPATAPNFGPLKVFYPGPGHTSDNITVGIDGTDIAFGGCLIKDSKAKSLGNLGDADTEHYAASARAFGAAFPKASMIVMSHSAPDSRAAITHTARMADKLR

For `CCOc1nc2cccc(C(=O)O)c2n1Cc1ccc(-c2ccccc2-c2noc(=O)[nH]2)cc1`, the compound was called inactive in test [1]. For the same compound, the Potency entry in [2], in [3] and in test [4] was “inactive” throughout.

As for `NCc1ccccc1CC(=O)N[C@@H]1C(=O)N2C(C(=O)O)=C(CSc3nnnn3CC(=O)O)CS[C@H]12`, the Potency in test [2] was 5.08 µM (active); in [3], 15.8 µM (active).

As for `CN1Cc2c(N)cccc2C(c2ccccc2)C1` (centres undefined), in [5], the compound was called inactive. In addition, the Potency result in [2] and in test [3] was “inactive” in each case.

With `CC(=O)OC(C)OC(=O)C(C)c1ccc(-c2ccccc2)c(F)c1` (centres undefined), the Potency result in test [2] and in test [3] was “inactive” throughout.

For `NCc1ccc(OCCCc2sc(-c3ccc4c(c3)/C(=N/Nc3nc5ccccc5s3)CCC4)nc2C(=O)O)cc1`, the Potency result in test [2] and in test [3] was “inactive” each time.

`COCC(=O)Nc1cc(Sc2ccccc2)ccc1N=C(NC(=O)OC)NC(=O)OC`: the Potency entry in [2] was “inactive”.

In the case of `CC[C@@H](C(=O)[C@@H](C)[C@@H](O)[C@H](C)CCc1ccc(C)c(O)c1C(=O)O)[C@H]1O[C@](CC)([C@H]2CC[C@](O)(CC)[C@H](C)O2)C[C@@H]1C`, in test [2], the Potency result was “inactive”. Also, the Potency in test [3] is 4.47 µM (active).

`CC1=C(/C=C/C(C)=C/C=C/C(C)=C/C=C/C=C(C)/C=C/C=C(C)/C=C/C2=C(C)CCCC2(C)C)C(C)(C)CCC1`: the compound was called inactive in test [6], in [7], in test [8], in test [9] and in test [10]. The Potency entry in test [2] and in test [3] was “inactive” each time.

Consider `O=CCCCC=O`, for which the Potency result in [2] and in test [3] was “inactive” each time.

For the compound `Cc1c(C)c2c(c(C)c1O)CC[C@@](C)(CCC[C@H](C)CCC[C@H](C)CCCC(C)C)O2`, the call in test [9] and in [10] was inactive.

On to `CC[C@@H](C(=O)O)[C@@H]1O[C@@H]([C@@H](C)[C@H](O)[C@H](C)C(=O)[C@H](CC)[C@H]2O[C@]3(C=C[C@@H](O)[C@]4(CC[C@@](C)([C@H]5CC[C@](O)(CC)[C@H](C)O5)O4)O3)[C@H](C)C[C@@H]2C)[C@@H](C)C[C@@H]1C`, for which the Potency result in [2] was “inactive”.

For the compound `CC(Oc1ccccc1)C(=O)N[C@@H]1C(=O)N2[C@@H]1SC(C)(C)[C@@H]2C(=O)O` (some centres undefined), the Potency entry in [2] and in test [3] was “inactive” each time.

Regarding `CCOC(=O)O[C@]1(C(=O)COC(=O)CC)CC[C@H]2[C@@H]3CCC4=CC(=O)C=C[C@]4(C)[C@H]3[C@@H](O)C[C@@]21C`, in [2], the Potency entry was “inactive”.

In the case of `C[C@H]1[C@H](C)CC[C@]2(C(=O)O)CC[C@]3(C)C(=CC[C@@H]4[C@@]5(C)C[C@@H](O)[C@H](O)[C@@](C)(CO)[C@@H]5CC[C@]43C)[C@H]12`, the outcome in test [6], in test [7], in test [8], in [9] and in test [10] was inactive. The Potency result in test [2] and in [4] was “inactive” each time.

For `COC(=O)[C@H]1[C@H]2C[C@@H]3c4[nH]c5ccccc5c4CCN3C[C@H]2C[C@@H](OC(=O)c2cc(OC)c(OC)c(OC)c2)[C@@H]1OC`, the Potency entry in test [2] was “inactive”. In test [3], the Potency is 17.8 µM (active).

Turning to `N[C@H]1C[C@H]1c1ccc(-c2cccc(O)c2)cc1`, the outcome in [1] was inactive. Further, the Potency entry in [2] and in [4] was “inactive” each time.

Take `C[C@@H]1CCN(C(=O)CC#N)C[C@@H]1N(C)c1ncnc2[nH]ccc12`: the Potency entry in [2] and in test [3] was “inactive” throughout.

For the compound `Clc1cc(Cl)c(OCC#CI)cc1Cl`, the Potency entry in [2] and in test [3] was “inactive” throughout.

Regarding `CC1=CCC(C(C)(C)O)CC1` (centres undefined), the compound was called inactive in test [9] and in test [10]. Besides, the Potency result in [2] and in [3] was “inactive” in each case.

Take `CCCCC(CC)COC(=O)CC(C(=O)OCC(CC)CCCC)S(=O)(=O)O` (centres undefined): the Potency result in test [2] is “inactive”.

Regarding `CCCCCCCC(=O)O`, the result in test [6], in test [8], in test [9] and in test [10] was inactive. Further, the Potency entry in test [2] and in [3] was “inactive” throughout.

`Oc1cc(O)c2c(c1)OC(c1ccc(O)c(O)c1)C(O)C2` (centres undefined): the call in [9] was inactive.

Regarding `O=C(O)c1ccc(CCCc2ccc(OCCc3ccc(F)cc3)cc2)o1`, the Potency entry in [2] was “inactive”. Moreover, in test [3], the Potency was 16.1 µM (active).

With `CC(Cc1ccc(O)c(O)c1)C(C)Cc1ccc(O)c(O)c1` (centres undefined), in test [2], the Potency entry was “inactive”. In addition, the Potency in test [3] is 11.2 µM (active).

`CCCCC(=O)OCC(=O)[C@]1(O)Cc2c(O)c3c(c(O)c2[C@@H](O[C@H]2C[C@H](NC(=O)C(F)(F)F)[C@H](O)[C@H](C)O2)C1)C(=O)c1c(OC)cccc1C3=O`: the Potency entry in test [2] and in test [3] was “inactive” throughout.

`Cc1cc(/C=C/c2ccc3cc(N(C)C)ccc3[n+]2C)c(C)n1-c1ccccc1`: the Potency entry in test [2] is “inactive”. Further, in test [3], the Potency was 14.1 µM (active).

On to `COC(=O)CCC(=O)CN`, for which the Potency result in [2] and in test [3] was “inactive” throughout.

Regarding `COC(=O)C1=C(C#N)NC(C)=C(C(=O)OC(C)C)C1c1cccc([N+](=O)[O-])c1` (centres undefined), the Potency result in test [2] and in test [3] was “inactive” each time.

With `CC(=O)Oc1cc(C)c(OC(C)=O)c2ccccc12`, the Potency entry in test [2] and in test [3] was “inactive” each time.

As to `CO[C@H](C(=O)[C@@H](O)[C@@H](C)O)C1Cc2cc3cc(O[C@H]4C[C@@H](O[C@H]5C[C@@H](O)[C@H](O)[C@@H](C)O5)[C@@H](O)[C@@H](C)O4)c(C)c(O)c3c(O)c2C(=O)[C@H]1O[C@H]1C[C@@H](O[C@H]2C[C@@H](O[C@H]3C[C@](C)(O)[C@H](O)[C@@H](C)O3)[C@H](O)[C@@H](C)O2)[C@H](O)[C@@H](C)O1` (some centres undefined), the Potency entry in test [2] was “inactive”.

Source of the values: PubChem BioAssay (NCATS).
